Laboratory results from the supplement of paper PMC10681739.

Experiments:
ETS1 [1] = molecular target: T1, ETS1 (UniProt P14921); assay: ETS1 binding intensity (PBM fluorescence), ETS1 alone (arbitrary fluorescence units); higher = stronger binding; conditions: ETS1 concentration 1 nM; RUNX1 concentration 0 nM
T1 sequence: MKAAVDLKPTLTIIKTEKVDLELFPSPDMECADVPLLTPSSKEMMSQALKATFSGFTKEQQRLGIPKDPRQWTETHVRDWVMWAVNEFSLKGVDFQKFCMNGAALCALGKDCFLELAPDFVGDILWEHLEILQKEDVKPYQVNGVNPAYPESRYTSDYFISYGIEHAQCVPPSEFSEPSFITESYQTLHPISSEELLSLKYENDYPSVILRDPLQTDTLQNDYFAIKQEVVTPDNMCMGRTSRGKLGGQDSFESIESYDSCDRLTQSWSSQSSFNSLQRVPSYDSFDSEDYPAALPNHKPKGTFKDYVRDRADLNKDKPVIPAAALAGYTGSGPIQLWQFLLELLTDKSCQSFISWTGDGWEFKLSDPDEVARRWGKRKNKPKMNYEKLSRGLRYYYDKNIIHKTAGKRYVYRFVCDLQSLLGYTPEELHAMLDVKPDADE

ETS1 [2] = molecular target: T1, ETS1; assay: ETS1 binding intensity (PBM fluorescence) in presence of RUNX1, normalised to ETS1-only experiment (arbitrary fluorescence units); higher = stronger binding; conditions: ETS1 concentration 1 nM; RUNX1 concentration 25 nM
RUNX1 [3] = molecular target: RUNX1 (UniProt Q01196); assay: RUNX1 binding intensity (PBM fluorescence) in presence of ETS1, normalised to RUNX1-only experiment (arbitrary fluorescence units); higher = stronger binding; conditions: RUNX1 concentration 2 nM; ETS1 concentration 25 nM
Description: (§1)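 Cooperative gcPBM on 36-bp genomic probes with neighbouring ETS1 and RUNX1 sites. Recombinant human RUNX1 (2 nM) was incubated alone or with ETS1 (25 nM) and detected with anti-RUNX1 antibody plus Alexa488 secondary. Values are medians over 4 replicate spots; the RUNX1+ETS1 data were normalised to the RUNX1-only data. The probes sit in constant array flanks that are not printed.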

RUNX1 [4] = molecular target: RUNX1 (UniProt Q01196); assay: RUNX1 binding intensity (PBM fluorescence), RUNX1 alone (arbitrary fluorescence units); higher = stronger binding; conditions: RUNX1 concentration 2 nM; ETS1 concentration 0 nM
Description: as §1
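Throughout, for RUNX1 binding intensity (PBM fluorescence) in presence of ETS1, normalised to RUNX1-only experiment: Full-length recombinant human ETS1 or RUNX1 bound to double-stranded 36-bp genomic probes on microarrays, detected by protein-specific primary antibody and Alexa488 secondary, spot fluorescence as median of four replicate spots.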
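Throughout, for RUNX1 binding intensity (PBM fluorescence), RUNX1 alone: Full-length recombinant human RUNX1 bound to double-stranded 36-bp genomic probes on a high-density microarray, scored as Alexa488 fluorescence per spot via anti-RUNX1 antibody, median of four replicate spots.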

Chain of RUNX1 (Q01196 whole entry): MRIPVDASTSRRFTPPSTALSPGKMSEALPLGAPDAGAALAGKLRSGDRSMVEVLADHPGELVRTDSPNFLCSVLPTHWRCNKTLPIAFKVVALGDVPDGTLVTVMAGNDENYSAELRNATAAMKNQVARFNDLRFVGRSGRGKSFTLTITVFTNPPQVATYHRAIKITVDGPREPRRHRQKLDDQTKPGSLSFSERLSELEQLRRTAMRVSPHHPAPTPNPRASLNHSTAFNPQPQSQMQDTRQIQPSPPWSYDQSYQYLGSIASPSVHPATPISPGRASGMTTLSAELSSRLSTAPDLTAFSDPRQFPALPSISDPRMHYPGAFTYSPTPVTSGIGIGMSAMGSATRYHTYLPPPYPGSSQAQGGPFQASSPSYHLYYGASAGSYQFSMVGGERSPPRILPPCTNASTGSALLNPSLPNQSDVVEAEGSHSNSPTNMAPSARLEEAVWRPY

Sequence | ETS1 binding intensity (ETS1 [1]) | ETS1 binding intensity (ETS1 [2]) | RUNX1 binding intensity (RUNX1 [3]) | RUNX1 binding intensity (RUNX1 [4])
TGGAAGAGGGCAGGAAGTGTTGTGGTCACTCCCACC | 4450 | 28900 | 1530 | 
CCATTTCCCCCATCACTTTGAATTGTGGTTCTTCTC |  |  | 2920 | 1590
TACTACTTACCAGCAGGATGTGGTCCCTGCCCACTG | 3230 | 7040 | 1250 | 
TGGCAGCGGGTGCGGAAACCACAGGCCTCCAGGCTT | 701 | 1520 | 2470 | 
GATGACTTCCTCAGTTCAGGGCTATGTGCGGGGGAG |  |  | 1060 | 833
CTTACCTACAGTTCCGCTTGCTGTGGTTTCAGTTAC | 403 | 843 | 2060 | 
CTCACAGCAGCCCCAGGAAACCACCTCTTCCTTCAG | 847 | 876 | 1030 | 
TTATGCCTCAGGATGAACGAACCTCAAACACCCAGG |  |  | 858 | 904
CCAGCGGAAAGCCGGTCAGGGGGAACCGCGGCGGGG |  |  | 758 | 893
ACCAGAACTAAAGCGGATAGCGGTTAGAAACGCCCA |  |  | 952 | 872
GGCGACCAGCTCCGGAAAGCGCGGTGGGGACGCGCT |  |  | 865 | 805
CCCATTTCCGAGAGTGGCAGGGCTGGGCGCGGTGGG |  |  | 1420 | 978
AGCTAGGACAGGATGTGAAAACCACACTGACAAAGT |  |  | 3510 | 919
GGAGGCGGAAGTGGAGGTTGTTGTGGCTCCGAGGGC |  |  | 1100 | 727
ATTGCTTCCGACGCTACTCCTGCCGGGTCACCACAG |  |  | 1020 | 785
CGGGGTTTCCTGGTGGCTGCGAGCGGTGGGGACGGC |  |  | 1140 | 728
ACCACACTTCCCAGGAGTCTCTGCGGCCGCGCGGAG |  |  | 801 | 938
AGAGGCAGTTCCGGGGTGGGAACCGCGCGGAGCTTT |  |  | 1220 | 687
TTCATAAAGGAGAGGAAACCTGACCACGACAGAAAG |  |  | 754 | 897
CCCAGGGCAGGAAGGGCCAAACCGCTACTGCCACTG |  |  | 908 | 744
GCTGGTATGGCAGGAAGTTTCTCACCACAGTATACT |  |  | 1160 | 780
CCCAGCCCTGCTGCCGGATGTGGTGAGGCCCAGGTG |  |  | 5400 | 768
CCAGTGCAGAAACATCCCTCCTGCCGCAGCTTTGTC |  |  | 896 | 1020
GATTGTTATGTCCGGAAACCGCTTATCAGAGCCCTG |  |  | 1590 | 861

Sequence | ETS1 binding intensity (ETS1 [1]) | ETS1 binding intensity (ETS1 [2]) | RUNX1 binding intensity (RUNX1 [3]) | RUNX1 binding intensity (RUNX1 [4])
GACAGTTTTCCGGCCTAGTTTGCGGCTGCTCCTGCC |  |  | 2440 | 830
CGGCGCGGCGGACGTTGCTGCGGTAGGACGTGCCCG |  |  | 875 | 838
GCTTAAGGAAGGGACAACTAGAGTGGGTTACTCTGC |  |  | 717 | 863
CCGGGAAACACGGGAGAGCGACCGAAACCGCAATCA |  |  | 4390 | 3650
TGACACCAGCCCTGAGGATGTGGTTCATCCTCCCAC |  |  | 817 | 868
CATCTCGGAAACGGACAGCAAGATCCCGCATTAACA |  |  | 853 | 977
AATCGCGCAGTTCCGCAGCTGCCGCCCCACAACCGT |  |  | 960 | 863
TTAACTCCACGGAAGAATAAACCACCACCGCTCACC |  |  | 908 | 1080
CGGCGCCTTCCGCAGAGGGACTGCGGCTTTCTGCGC |  |  | 1390 | 946
GCCTCCTTCCTGGGCTCCTTTAAGAGGGTGGTAACG |  |  | 1130 | 743
CGGCAGGCAAGCAGGAAACCGCGAGTGGAGAAAGGG |  |  | 1860 | 1010
CAGACACCAACGCTCGGAAACCGCCAGACACCAAGG |  |  | 888 | 1030
TAAATCGGAAACTCGCCGCTCAGCCCGCAGCCGCCG |  |  | 808 | 901
ACCGAAAACAGGGCCTTCCGCGGTTATACAGATCCT |  |  | 998 | 868
GCCCCTTTTTCCTGGGATGAGCGGTTAGCGGAGGGG |  |  | 1080 | 1090
AGACTCCATCCGCCATGTTGGATGCCGCAGATTCGC |  |  | 1050 | 813
ATTAAAAAAATTTCCTTTGTGGTCACTTAGTTATTA |  |  | 1520 | 1350
TTACCCCAGGAAAAGCCTCCTCACCGCAGTGACCAG |  |  | 905 | 998
TTTCTTCTGATCTTCCTCCCCGCACGTCTGCACAGG |  |  | 1020 | 1220
CTTCTTCCTGCTGAGACTGATACAGCCCGCAAAGCT |  |  | 1800 | 994
CATGACGAAGGGGAAGGATGTGGTTTGAGGGCAGCA |  |  | 1310 | 847
CTCCCGGACGCTAACGTCTGGCAAACCACATTGCCC |  |  | 857 | 993
AGAGGCTTCCTGAGGAACTGGTGTGGTCAGGGGAGC |  |  | 1010 | 740
GGGCATGGTGGCTTCCGACCGCGGGGACCCCGAGAG |  |  | 956 | 738
